26 compounds from PubChem BioAssay (NCI) can be followed below.

“And” between values parts separate entries of the source, which are not always exact repeats. Identical values can stand only once. Compounds without any hit were thinned out: in the full panel of roughly 83,000, 20% have a hit.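 Treatment: one concentration, 48 hours, 96-well format. Scoring: percent growth, with anything below 10 considered active.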 The source made the active and inactive calls.

This test deals with MDA-MB-468 breast. The test is described as follows: NCI-60 one-dose screen, 48 h (100 = growth as untreated, 0 = no growth, -100 = all killed). The settings on record: 10 µM unless noted.
`CN(C)CCCN1c2ccccc2Sc2ccc(Cl)cc21`: the growth was 9.1% (active) and 105% (inactive) and 77.4% (inactive).

Take `c1ccc(Nc2ccccn2)cc1`: the growth is 111% (inactive).

Consider `CN1CCN(c2ccc(Nc3nc(NCCCNS(=O)(=O)c4ccccc4)c4sccc4n3)cc2)CC1`, for which the growth was 30.3% (inactive).

In the case of `CCN1CCN(Cc2ccc(Cc3ncc(F)c(-c4cc(F)c5nc(C)n(C(C)C)c5c4)n3)nc2)CC1`, the growth is 80.6% (inactive).

Consider `COc1ccc(OC)c(NCC(=O)n2nc(/C=C\c3ccc(O)c(OC)c3)cc2/C=C\c2ccc(O)c(OC)c2)c1`, for which the growth was 12.1% (inactive).

On to `CCCCCCCCCCCCCCCCCCOc1ccccc1CC(=O)NCC[N+]1(C)CCCC1`, for which the growth was 3.53% (active).

As for `CS(=O)(=O)OCC(COS(C)(=O)=O)C(c1ccccc1)c1ccccc1`, the growth was 102% (inactive).

Regarding `CC1CN(CCCOC(=O)Nc2ccc(Cl)cc2)CCN1C(C)(C)C` (stereo unspecified), the growth is 104% (inactive).

As for `CNC(=O)c1cc(Oc2ccc3nc(NC(=O)Nc4ccc(C(F)(F)F)cc4)sc3c2)ccn1`, the growth was 49.9% (inactive).

Take `CC(C)C[C@H](NC(=O)Cn1cccc(CNC(=O)c2ccccc2)c1=O)B(O)O`: the growth is -19.5% (active).

On to `N=C(N)c1ccc(OCCCCCCCCCCOc2ccc(C(=N)N)cc2)cc1`, for which the growth was -75.6% (active).

`COc1nc2ccccc2cc1-c1nc2c(cnn2-c2ccccc2)c(=O)[nH]1`: the growth was 35.9% (inactive).

Regarding `CCCCCCCCCCSC(=N)N`, the growth was -83.1% (active).

On to `COC(=O)[C@H](Cc1ccccc1)NC(=O)[C@@H](OC)[C@@H]1Cc2cc3cc(OC4CC(OC5CC(O)C(O)C(C)O5)C(O)C(C)O4)c(C)c(O)c3c(O)c2C(=O)[C@H]1OC1CC(OC2CC(OC3CC(C)(O)C(O)C(C)O3)C(O)C(C)O2)C(O)C(C)O1` (stereo partly specified), for which the growth is -36.7% (active).

Regarding `COc1cc(N=Nc2ccc(O)c3ncccc23)c2ncccc2c1`, the growth is -36.5% (active).

Regarding `Cn1cc(-c2csc(-c3c[nH]c4ncccc34)n2)c2cc(Br)cnc21`, the growth is 15.4% (inactive).

Turning to `CCCCCCCCCCCCCCCCC1CC(=O)OC1=O` (stereo unspecified), the growth was 119% (inactive).

With `CN1CCN(c2c(F)cc(NC3=C(Cl)C(=O)c4ncccc4C3=O)cc2F)CC1`, the growth is -46.6% (active).

Consider `O=C(Cc1ccccn1)C(F)(F)C(F)(F)C(F)(F)F`, for which the growth is 115% (inactive).

On to `CC1CCC(C(=O)O)N1` (stereo unspecified), for which the growth is 106% (inactive).

Regarding `Cc1ccc(/C=C/c2c(C(=O)/C=C/c3ccc(Cl)cc3)c(C)nc3ccccc23)cc1`, the growth was -23.3% (active).

Take `NCC(=O)NC(CC(=O)O)C(=O)O` (stereo unspecified): the growth is 102% (inactive).

In the case of `NS(=O)(=O)c1ccc(Nc2nc(N/N=C/c3c[nH]c4ccccc34)nc(Nc3ccccc3)n2)cc1`, the growth was 52.7% (inactive).

As for `Cc1ccc(S(=O)(=O)OCC#CCOS(=O)(=O)c2ccc(C)cc2)cc1`, the growth is -25.3% (active).

As for `O=c1[nH]c(=O)n(C2C[C@H](O)[C@@H](CO)O2)cc1C(F)(F)F` (stereo partly specified), the growth was 117% (inactive).

With `O=C(Nc1ccc(Cl)cc1F)c1cc(F)ccc1O`, the growth is 3.61% (active).
